Laboratory results: article PMC7862700, “An all-to-all approach to the identification of sequence-specific readers for epigenetic DNA modifications on cytosine”

Columns and labels:
Assay in all cases: DAPPL (digital affinity profiling via proximity ligation, sequencing); 10 mM Tris-HCl pH 7.5, 50 mM NaCl, 1 mM DTT, 4% glycerol, room temperature, 30 min; GST-TFs on glutathione beads, 16-mer random dsDNA library, 0.1% formaldehyde crosslink after washing; high values mean tight binding
FEV = biological target: T1, FEV (Homo sapiens, UniProt Q99581 1-238); settings: protein: recombinant; tags: N-terminal GST; dsDNA, one strand shown
T1 sequence: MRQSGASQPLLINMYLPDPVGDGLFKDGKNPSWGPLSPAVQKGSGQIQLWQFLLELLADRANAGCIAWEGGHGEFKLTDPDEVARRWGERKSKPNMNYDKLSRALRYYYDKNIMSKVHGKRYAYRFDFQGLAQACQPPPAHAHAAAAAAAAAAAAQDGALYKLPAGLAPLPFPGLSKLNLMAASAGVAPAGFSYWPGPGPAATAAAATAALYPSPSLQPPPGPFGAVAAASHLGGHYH
Procedure, shortened: (§1)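 A tag-only sample was pooled with DNA-barcoded human transcription factors that had been expressed in yeast as GST fusions and captured on glutathione beads. The pools were incubated for 30 min at room temperature with 200 nmole of a random double-stranded 16-mer DNA library in Tris/NaCl/DTT/glycerol buffer, then washed, crosslinked with 0.1% formaldehyde, proximity-ligated (BsaI/T4 ligase, 1 h, 37 °C), PCR-amplified and sequenced on an Illumina NextSeq500. Binding signal is each hexamer's read frequency for a factor divided by its frequency for the tag-only sample.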

ETV5 = ETV5 (Homo sapiens, UniProt P41161 1-510); settings: protein: recombinant; tags: N-terminal GST; dsDNA, one strand shown
ETV5, sequence (P41161 whole entry): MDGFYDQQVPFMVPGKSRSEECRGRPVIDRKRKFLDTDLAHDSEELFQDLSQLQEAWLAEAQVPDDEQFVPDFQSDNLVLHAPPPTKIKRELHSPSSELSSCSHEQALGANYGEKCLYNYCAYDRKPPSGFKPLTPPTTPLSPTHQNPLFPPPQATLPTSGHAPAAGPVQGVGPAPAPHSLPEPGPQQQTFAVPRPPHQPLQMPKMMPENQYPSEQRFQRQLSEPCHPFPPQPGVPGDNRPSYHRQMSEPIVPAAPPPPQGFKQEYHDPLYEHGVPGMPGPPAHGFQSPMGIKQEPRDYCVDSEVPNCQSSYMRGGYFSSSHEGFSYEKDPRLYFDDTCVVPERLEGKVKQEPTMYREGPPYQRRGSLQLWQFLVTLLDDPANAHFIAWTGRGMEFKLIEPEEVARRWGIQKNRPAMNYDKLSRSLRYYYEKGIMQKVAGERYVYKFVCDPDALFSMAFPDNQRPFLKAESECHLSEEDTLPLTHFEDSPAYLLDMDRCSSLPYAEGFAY
Procedure, shortened: as §1

HSF1 = HSF1 (Homo sapiens, UniProt Q00613 1-529); settings: protein: recombinant; tags: N-terminal GST; chain copies: 3; dsDNA, one strand shown
HSF1, sequence (Q00613 whole entry): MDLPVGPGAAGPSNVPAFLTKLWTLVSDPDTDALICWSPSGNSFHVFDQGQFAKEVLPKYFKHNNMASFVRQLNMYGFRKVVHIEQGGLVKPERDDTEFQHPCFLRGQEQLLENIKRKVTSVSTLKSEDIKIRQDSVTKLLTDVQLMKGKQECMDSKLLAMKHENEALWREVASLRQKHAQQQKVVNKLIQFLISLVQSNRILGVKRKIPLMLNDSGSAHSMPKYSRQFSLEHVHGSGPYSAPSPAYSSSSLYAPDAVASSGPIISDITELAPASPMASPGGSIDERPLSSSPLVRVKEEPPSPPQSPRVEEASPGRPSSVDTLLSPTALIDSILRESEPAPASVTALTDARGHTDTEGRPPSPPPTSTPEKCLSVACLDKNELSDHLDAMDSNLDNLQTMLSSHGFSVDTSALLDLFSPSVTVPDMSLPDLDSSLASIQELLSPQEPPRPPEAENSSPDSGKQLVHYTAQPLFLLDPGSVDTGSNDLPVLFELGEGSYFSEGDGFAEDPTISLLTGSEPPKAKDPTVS
Procedure, shortened: as §1

SPIC = biological target: T2, SPIC (Homo sapiens, UniProt Q8N5J4 1-248); settings: protein: recombinant; tags: N-terminal GST; dsDNA, one strand shown
T2 sequence: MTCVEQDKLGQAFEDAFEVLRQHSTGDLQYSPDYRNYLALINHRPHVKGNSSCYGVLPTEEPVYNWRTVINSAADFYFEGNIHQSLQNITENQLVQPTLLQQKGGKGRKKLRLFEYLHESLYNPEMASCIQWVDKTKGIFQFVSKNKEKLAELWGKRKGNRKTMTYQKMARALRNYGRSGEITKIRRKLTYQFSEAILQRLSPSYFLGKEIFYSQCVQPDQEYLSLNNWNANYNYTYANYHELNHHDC
Procedure, shortened: as §1

ELF4 = ELF4 (Homo sapiens, UniProt Q99607 1-663); settings: protein: recombinant; tags: N-terminal GST; dsDNA, one strand shown
ELF4, sequence (Q99607 whole entry): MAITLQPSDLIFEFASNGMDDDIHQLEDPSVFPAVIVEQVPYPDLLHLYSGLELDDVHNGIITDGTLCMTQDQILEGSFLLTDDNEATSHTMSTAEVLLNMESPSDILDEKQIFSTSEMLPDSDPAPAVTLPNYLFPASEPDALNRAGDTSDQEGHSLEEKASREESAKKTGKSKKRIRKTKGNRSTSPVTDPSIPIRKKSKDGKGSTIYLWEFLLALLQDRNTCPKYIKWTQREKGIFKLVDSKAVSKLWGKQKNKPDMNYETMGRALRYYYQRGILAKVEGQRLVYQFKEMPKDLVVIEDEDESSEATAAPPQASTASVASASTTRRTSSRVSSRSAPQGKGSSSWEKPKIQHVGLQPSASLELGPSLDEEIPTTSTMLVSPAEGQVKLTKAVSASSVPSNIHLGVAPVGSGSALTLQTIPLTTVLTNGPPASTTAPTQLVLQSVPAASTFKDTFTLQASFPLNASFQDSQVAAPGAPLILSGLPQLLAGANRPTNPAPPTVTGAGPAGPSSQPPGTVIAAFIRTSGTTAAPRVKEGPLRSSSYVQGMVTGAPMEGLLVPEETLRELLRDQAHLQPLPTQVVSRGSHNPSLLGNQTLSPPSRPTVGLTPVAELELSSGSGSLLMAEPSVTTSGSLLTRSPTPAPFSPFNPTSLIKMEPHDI
Procedure, shortened: as §1

ELK4 = biological target: T3, ELK4 (Homo sapiens, UniProt P28324-2 1-405); settings: protein: recombinant; tags: N-terminal GST; dsDNA, one strand shown
T3 sequence: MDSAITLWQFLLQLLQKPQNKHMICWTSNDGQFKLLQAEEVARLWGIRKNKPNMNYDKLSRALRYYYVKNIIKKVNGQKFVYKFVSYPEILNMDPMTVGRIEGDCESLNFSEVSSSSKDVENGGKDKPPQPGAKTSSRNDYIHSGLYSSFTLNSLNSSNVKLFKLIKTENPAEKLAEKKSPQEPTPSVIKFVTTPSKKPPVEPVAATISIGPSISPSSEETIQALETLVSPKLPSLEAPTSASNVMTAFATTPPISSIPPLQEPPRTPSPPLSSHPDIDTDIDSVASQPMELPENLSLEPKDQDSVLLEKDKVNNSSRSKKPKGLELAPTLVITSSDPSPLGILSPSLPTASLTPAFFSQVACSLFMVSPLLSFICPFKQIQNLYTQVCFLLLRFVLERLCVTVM
Procedure, shortened: as §1

ETV2 = biological target: T4, ETV2 (Homo sapiens, UniProt O00321 1-342); settings: protein: recombinant; tags: N-terminal GST; dsDNA, one strand shown
T4 sequence: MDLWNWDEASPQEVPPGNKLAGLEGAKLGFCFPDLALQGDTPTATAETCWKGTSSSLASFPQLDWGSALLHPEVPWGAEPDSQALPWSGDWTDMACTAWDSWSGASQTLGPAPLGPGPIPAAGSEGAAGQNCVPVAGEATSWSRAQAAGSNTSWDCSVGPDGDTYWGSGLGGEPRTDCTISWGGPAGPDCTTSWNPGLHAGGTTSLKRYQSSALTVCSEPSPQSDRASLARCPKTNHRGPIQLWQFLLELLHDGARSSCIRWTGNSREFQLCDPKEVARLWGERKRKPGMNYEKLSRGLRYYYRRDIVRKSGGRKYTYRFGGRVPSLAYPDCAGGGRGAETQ
Procedure, shortened: as §1

ELF3 = biological target: T5, ELF3 (Homo sapiens, UniProt P78545 1-371); settings: protein: recombinant; tags: N-terminal GST; dsDNA, one strand shown
T5 sequence: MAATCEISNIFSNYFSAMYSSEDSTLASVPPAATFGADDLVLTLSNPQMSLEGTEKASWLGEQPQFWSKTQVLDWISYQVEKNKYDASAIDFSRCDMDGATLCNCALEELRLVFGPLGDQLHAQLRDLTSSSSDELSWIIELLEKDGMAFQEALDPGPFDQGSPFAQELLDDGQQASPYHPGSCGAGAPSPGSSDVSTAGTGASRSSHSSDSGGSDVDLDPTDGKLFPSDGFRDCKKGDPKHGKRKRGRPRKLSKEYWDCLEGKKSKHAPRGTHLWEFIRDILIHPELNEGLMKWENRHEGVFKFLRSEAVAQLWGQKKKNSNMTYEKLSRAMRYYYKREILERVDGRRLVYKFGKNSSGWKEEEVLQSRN
Procedure, shortened: as §1

CRX = CRX (Homo sapiens, UniProt O43186 1-299); settings: protein: recombinant; tags: N-terminal GST; dsDNA, one strand shown
CRX, sequence (O43186 whole entry): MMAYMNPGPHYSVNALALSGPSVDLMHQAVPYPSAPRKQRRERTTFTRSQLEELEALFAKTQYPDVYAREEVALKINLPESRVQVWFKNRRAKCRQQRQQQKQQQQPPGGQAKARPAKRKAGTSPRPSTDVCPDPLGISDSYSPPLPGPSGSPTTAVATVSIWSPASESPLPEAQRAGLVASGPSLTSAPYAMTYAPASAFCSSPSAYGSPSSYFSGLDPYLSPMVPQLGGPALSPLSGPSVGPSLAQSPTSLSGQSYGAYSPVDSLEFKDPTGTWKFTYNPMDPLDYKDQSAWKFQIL
Procedure, shortened: as §1

ETV1 = ETV1 (Homo sapiens, UniProt P50549 1-477); settings: protein: recombinant; tags: N-terminal GST; dsDNA, one strand shown
ETV1, sequence (P50549 whole entry): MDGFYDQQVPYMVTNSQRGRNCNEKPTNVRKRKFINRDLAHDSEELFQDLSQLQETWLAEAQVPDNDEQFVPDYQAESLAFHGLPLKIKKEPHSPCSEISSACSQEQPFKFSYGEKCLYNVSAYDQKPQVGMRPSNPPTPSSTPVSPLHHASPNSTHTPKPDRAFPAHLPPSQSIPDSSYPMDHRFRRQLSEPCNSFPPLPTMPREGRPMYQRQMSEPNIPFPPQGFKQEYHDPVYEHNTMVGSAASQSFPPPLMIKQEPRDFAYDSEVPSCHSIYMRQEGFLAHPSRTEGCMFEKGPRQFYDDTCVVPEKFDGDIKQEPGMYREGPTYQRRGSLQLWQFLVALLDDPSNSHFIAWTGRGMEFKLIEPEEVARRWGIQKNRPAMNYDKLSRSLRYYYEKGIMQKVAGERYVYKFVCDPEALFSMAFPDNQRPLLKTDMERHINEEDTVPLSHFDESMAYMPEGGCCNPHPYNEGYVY
Procedure, shortened: as §1

Sequence: TTTCCG
- binding signal (FEV): 5.31 fold enrichment (6-mer frequency, TF over GST control)
- binding signal (ETV5): 4.02 fold enrichment (6-mer frequency, TF over GST control)
- binding signal (HSF1): 1.48 fold enrichment (6-mer frequency, TF over GST control)
- binding signal (SPIC): 3.86 fold enrichment (6-mer frequency, TF over GST control)
- binding signal (ELF4): 3.35 fold enrichment (6-mer frequency, TF over GST control)
- binding signal (ELK4): 2.97 fold enrichment (6-mer frequency, TF over GST control)
- binding signal (ETV2): 3.65 fold enrichment (6-mer frequency, TF over GST control)
- binding signal (ELF3): 3.54 fold enrichment (6-mer frequency, TF over GST control)
- binding signal (CRX): 1.39 fold enrichment (6-mer frequency, TF over GST control)
- binding signal (ETV1): 3.76 fold enrichment (6-mer frequency, TF over GST control)
